Inhibition data for 90 compounds are collected here from PubChem BioAssay AID504558 (Broad Institute, 2011).

SMILES strings stand for the structures. Hit rate of the full screen: of about 350,000 compounds, about 2,400 (0.69%) were called active. Rule as the data show it: active = inhibition above about 41%; inconclusive = no clear call, values can overlap the other calls; inactive = below that. This excerpt belongs to a sample that is enriched for actives.

This test in a line: blockers of LMP1-induced NF-kB reporter signal – cell-based, luminescence, single point, primary screen (AID 504558).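 Also: 0% = neutral control wells and 100% = reference inhibitor control.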 The conditions noted are these: LMP1-induced NF-kappaB luciferase reporter cells, at 12.5 µM, hits give high values.
For the compound `COc1ccc(S(=O)(=O)N2CCC(C(=O)NCCC(=O)NCCc3cccc(F)c3)CC2)cc1`, the inhibition (usually the relative decrease from the control value, in per cent) was 6.77% (inactive).

Consider `CC1C(=O)N(Cc2cn(Cc3ccco3)nn2)CCS(=O)(=O)N1Cc1ccc(-c2cccc(CO)c2)cc1` (stereo not given), for which the inhibition is 4.76% (inactive).

Regarding `Fc1ccc2[nH]c3c(N4CCSCC4)ncnc3c2c1`, the inhibition is 53.7% (active).

Take `Cc1ccc([C@H]2C[C@H](O)[C@@H](n3cc(COC(=O)c4ccccc4)nn3)CN2CC2CCCCC2)cc1`: the inhibition was 4.84% (inactive).

On to `COCCCN1C(=O)C(CC(=O)NCc2cccs2)CC(C(=O)N2CCOCC2)=C1C` (stereo not given), for which the inhibition was -3.59% (inactive).

In the case of `CCOC(=O)c1c(C)[nH]c(C)c1S(=O)(=O)NCCCc1ccco1`, the inhibition was -0.931% (inactive).

Regarding `COCCCn1c(C(=O)NC2CCCCC2)cc2c(=O)n3cccc(C)c3nc21`, the inhibition is 1.22% (inactive).

On to `Cc1cc(C)nc(-n2nc(C)cc2NC(=O)c2ccc(F)cc2F)n1`, for which the inhibition is -4.13% (inactive).

`COC(=O)Cc1[nH]n(-c2nc3ccccc3s2)c(=O)c1C(C)=Nc1ccc(OC)cc1`: the inhibition is 59.5% (active).

On to `Cc1ccc(C(=O)NNC2=Nc3cc([N+](=O)[O-])ccc3OC2)cc1`, for which the inhibition was -21.3% (inactive).

Turning to `O=C(O)c1cc([N+](=O)[O-])c(Nc2cccc3ccccc23)c([N+](=O)[O-])c1`, the inhibition is 1% (inactive).

On to `Cc1cc(=O)[nH]c(=S)[nH]1`, for which the inhibition was 80.5% (active).

In the case of `C[C@H](CO)N1C[C@H](C)[C@H](CN(C)C(=O)c2ccncc2)OCc2ccccc2-c2c(n(C)c3ccccc23)C1=O`, the inhibition was 2.77% (inactive).

On to `COc1cc2ccc(C(C)=O)c(O)c2cc1OC`, for which the inhibition is 3.32% (inactive).

On to `COc1ccc(C(=O)Nc2cccc(/C=C(/CCC(=O)O)c3nc4ccccc4s3)c2)cc1`, for which the inhibition is -6.71% (inactive).

As to `S=C(Nc1cccnc1)Nc1ccccn1`, the inhibition is -5.41% (inactive).

With `COc1cccc(OC)c1C(=O)N1CCN(Cc2ccccc2F)CC1`, the inhibition was 2.93% (inactive).

On to `CCOC(=O)c1[nH]c2ccccc2c1N=C(C)N(CC)CC`, for which the inhibition is 0.352% (inactive).

For the compound `CC1CC(NC(=S)N(C)C)CC(C)(C)C1` (stereo not given), the inhibition was -2.42% (inactive).

Regarding `CN1OC[C@@H]2CN[C@H](c3ccc(-c4ccccc4)cc3)C[C@@H]21`, the inhibition is -14.4% (inactive).

For the compound `CC1(C2CC2)NC(=O)N(CC(=O)N2CCN(c3ccccc3F)CC2)C1=O` (stereo not given), the inhibition was -9.22% (inactive).

Turning to `CC1(C)CN(Cc2cccnc2)C(=O)[C@H]1CC(=O)Nc1ccc(Br)cc1`, the inhibition is -4.33% (inactive).

`CCOC(=O)c1c(NC(=O)COC(=O)c2ccc(S(=O)(=O)C(F)F)cc2)sc(C(=O)N(C)C)c1C`: the inhibition was 1.83% (inactive).

Turning to `CC(=O)c1ccc(S(=O)(=O)N2CCN(C(=O)/C=C/c3ccc4ccccc4n3)CC2)cc1`, the inhibition is -1.62% (inactive).

As to `N#CCCC(C#N)(c1cccnc1)N1CCOCC1` (stereo not given), the inhibition was 2.43% (inactive).

For `Cc1nc2ccccn2c(=O)c1NC(=O)c1ccc(Br)o1`, the inhibition was 1.95% (inactive).

Take `CC1=C(C(=O)N(C)C)CC(CC(=O)NCCN2CCOCC2)C(=O)N1Cc1ccccc1` (stereo not given): the inhibition is -6.42% (inactive).

Turning to `CC(OC(=O)c1ccc(NC(=O)CC#N)cc1)C(=O)Nc1ccc(S(=O)(=O)N2CCCC2)cc1` (stereo not given), the inhibition was -2.22% (inactive).

Turning to `COc1ncnc2c1ncn2CCCNCCN1CCOCC1`, the inhibition was -1.37% (inactive).

As for `CCc1c(N=O)c(-c2ccccc2)n(O)[n+]1[O-]`, the inhibition is -1.78% (inactive).

Take `CC(=O)Nc1c(-c2ccc(C)cc2)nc2ccc(Cl)cn12`: the inhibition is 6.02% (inactive).

Regarding `Cc1ccccc1C(=O)N1CCN(c2ccc(NC(=O)c3cccs3)cc2)CC1`, the inhibition is 49.3% (active).

In the case of `COc1cccc2cc(C(=O)N3CCN(C(=O)c4ccccc4)CC3)c(=O)oc12`, the inhibition is -0.766% (inactive).

With `COc1ccc(NC(=O)N(C)C[C@H]2Oc3ncc(C#C[C@@H](C)O)cc3C(=O)N([C@H](C)CO)C[C@H]2C)cc1`, the inhibition is 3.12% (inactive).

In the case of `O=C(Nc1ccc(N2CCN(C(=O)c3cccs3)CC2)cc1)c1cccnc1Cl`, the inhibition is 6.16% (inactive).

For the compound `Cc1cccc(C(=O)OCC(=O)Nc2sccc2C(N)=O)c1C`, the inhibition was -0.574% (inactive).

Regarding `Nc1nnn(CC(=O)N/N=C/c2ccc(O)cc2)n1`, the inhibition is -8.43% (inactive).

With `CC[C@]1(C(=O)OC)[C@H]2C(=O)N(Cc3ccccc3)C(=O)[C@H]2[C@H]2CN=C(SCc3ccc(Cl)cc3)N21`, the inhibition is 87.9% (active).

On to `COc1ccc(-c2nc(-c3ccccc3)no2)c(OC)c1`, for which the inhibition was 67.3% (active).

As to `Cc1ccc(S(=O)(=O)/N=C2\C=C(NS(=O)(=O)c3ccc(C)cc3)C(=O)c3ccccc32)cc1`, the inhibition was -0.482% (inactive).

Consider `O=C(c1cc(-c2cccc(O)c2)on1)N1CCc2ccccc2C1`, for which the inhibition is -0.0205% (inactive).

Take `Cc1cccn2c(=O)c3cc(C(=O)NC4CCCCC4)sc3nc12`: the inhibition is -2.71% (inactive).

With `O=C(COC(=O)c1ccccc1C(=O)N1CCN(c2ccccc2)CC1)NCc1ccccc1`, the inhibition is -5.9% (inactive).

For `O=C(CSCc1ccccc1)N1CCc2ccccc21`, the inhibition was -29.9% (inactive).

For the compound `O=C(c1cc2cc(Br)cc(Br)c2oc1=O)N1CCOCC1`, the inhibition was 83.6% (active).

`COc1cc2ccccc2cc1C(=O)N1CCOCC1`: the inhibition is 25.1% (inactive).

As for `C(=N\Nc1ccc2ccccc2n1)/c1ccc2c(c1)OCO2`, the inhibition was 43.9% (active).

On to `O=C(O)C(=Cc1ccc([N+](=O)[O-])cc1)CCc1ccccc1`, for which the inhibition was 2.53% (inactive).

For `O=C(Nc1nc2ccc([N+](=O)[O-])cc2s1)c1ccc(S(=O)(=O)N2CCCc3ccccc32)cc1`, the inhibition was 52.5% (active).

Regarding `COc1ccc(C(C)=O)cc1CSc1nc2nc(C)cc(C)n2n1`, the inhibition is 6.79% (inactive).

In the case of `COc1ccc(NC(=O)c2cc(=O)[nH]c3ccccc23)cc1S(=O)(=O)N1CCOCC1`, the inhibition is -9.47% (inactive).

As for `O=C(Nc1ccccc1Cl)/C(Cl)=C(\Cl)S(=O)c1ccccc1` (stereo not given), the inhibition is 69.1% (active).

As to `COc1ccc(OC)c(-c2csc(-c3cccs3)n2)c1`, the inhibition was 0.747% (inactive).

For `COc1ccc(OCC(=O)N2CCN(C(=O)c3cccs3)CC2)cc1`, the inhibition was -13.6% (inactive).

Take `COc1ccc(NC(=O)/C(Cl)=C(/Cl)S(=O)Cc2ccc(C)cc2)cn1` (stereo not given): the inhibition is 94.5% (active).

As for `OC(COc1ccccc1)CN1CCN(c2cccc(Cl)c2)CC1` (stereo not given), the inhibition is 46.9% (active).

For the compound `O=C1CCCN2N=C(SCC(=O)Nc3ccc(Br)cc3)SC2=N1`, the inhibition was 46.9% (active).

As to `CC(C)N=C1CCCC1C(=S)SSC(=S)C1CCCC1=NC(C)C` (stereo not given), the inhibition is 24.4% (inactive).

Turning to `CCNC(=S)NNC(=O)c1ccc2ncccc2c1`, the inhibition is 7.73% (inactive).

`C[C@@H]1C[C@@H]2O[C@H]2/C=C\C=C\C(=O)Cc2c(Cl)c(O)cc(O)c2C(=O)O1`: the inhibition is 80% (active).

In the case of `CN(C)C(CNC(=O)c1cccc(S(=O)(=O)N2CCc3ccccc3C2)c1)c1ccccc1` (stereo not given), the inhibition was -16.9% (inactive).

In the case of `O=C(C1=C[C@H](c2coc3ccccc3c2=O)C[C@H](OCc2ccc(CO)cc2)O1)N1CCOCC1`, the inhibition is -1.64% (inactive).

With `CCN(CC)C(=O)C1=C(C)N(Cc2ccccc2)C(=O)C(CC(=O)NC(c2ccccc2)c2ccccc2)C1` (stereo not given), the inhibition is 2.92% (inactive).

With `CC(CN1CCOCC1)OC(=O)c1ccc(Cl)cc1Cl` (stereo not given), the inhibition was -3.67% (inactive).

On to `Cc1ccccc1NC(=O)Cc1nc(COC(=O)CNC(=O)c2ccc(Cl)cc2Cl)cs1`, for which the inhibition was -5.79% (inactive).

Turning to `O[C@H]1CN(Cc2cccs2)[C@@H](c2ccc(Cl)cc2)C[C@@H]1n1cc(C2CC2)nn1`, the inhibition is -3.9% (inactive).

`C[C@@H]1CN([C@@H](C)CO)S(=O)(=O)c2ccc(C#Cc3cccc(F)c3)cc2O[C@H]1CN(C)S(=O)(=O)c1cn(C)cn1`: the inhibition is 5.98% (inactive).

On to `Cc1cc2cc3n(c2nn1)N=C(Cl)CC3`, for which the inhibition is 3.98% (inactive).

Consider `C[C@H]1CN([C@@H](C)CO)C(=O)CCCn2nncc2CO[C@@H]1CN(C)Cc1ccc(Oc2ccccc2)cc1`, for which the inhibition is 8.56% (inactive).

Take `Cc1cc(=O)cc(C)[nH]1`: the inhibition was -6.47% (inactive).

For `C[C@@H]1CN([C@@H](C)CO)C(=O)CCCn2nncc2CO[C@@H]1CN(C)S(=O)(=O)c1ccc(-c2ccccc2)cc1`, the inhibition was -1.13% (inactive).

For the compound `CN(c1ccc2nc3ccccc3c(=O)n2n1)C1CCCCC1`, the inhibition was 76% (active).

Regarding `O=C(NCCOc1ccccc1)c1ccccc1F`, the inhibition was -2.63% (inactive).

In the case of `Cc1nc2ccccc2c(C(=O)O)c1-c1ccccn1`, the inhibition is 3.33% (inactive).

Consider `CC(=NNC(N)=O)C1CC2CCC1CC2` (stereo not given), for which the inhibition was 4.52% (inactive).

Consider `O=C(O)c1ccc(N/N=C/c2ccc3ncccc3c2)cc1`, for which the inhibition is 44.3% (active).

Take `Cc1ccc(NC(=O)c2cccc(S(=O)(=O)N3CCCc4ccccc43)c2)nc1`: the inhibition is 16.9% (inactive).

As for `C[C@@H]1CN([C@H](C)CO)C(=O)CCCn2nncc2CO[C@@H]1CN(C)S(=O)(=O)c1cccc(C#N)c1`, the inhibition is 1.72% (inactive).

For `Cc1nc2ccccc2nc1CC(O)(c1ccccc1)c1ccccc1`, the inhibition was -2.04% (inactive).

On to `C[C@@H]1CCCCO[C@H](CN(C)Cc2ccccc2)[C@@H](C)CN([C@H](C)CO)C(=O)c2cc(NS(=O)(=O)c3ccc(Cl)cc3)ccc2O1`, for which the inhibition is -0.347% (inactive).

As to `C[C@H]1CN([C@@H](C)CO)S(=O)(=O)c2ccc(-c3cccc(F)c3)cc2O[C@@H]1CN(C)C`, the inhibition is -3.16% (inactive).

As for `COc1ccccc1C(=O)Nc1cccc(C(=O)N2CCOCC2)c1`, the inhibition was -6.8% (inactive).

With `C[C@H]1CN([C@@H](C)CO)C(=O)c2cc(-c3ccccc3F)cnc2O[C@H]1CN(C)C(=O)C1CCOCC1`, the inhibition is -4.67% (inactive).

`C/C(=N\Nc1nncc2ccccc12)c1ccc(Cl)c([N+](=O)[O-])c1`: the inhibition was -18.4% (inactive).

`COc1ccc(C(=O)Nc2cc(C)c(NC(=O)c3ccccc3OC)cn2)cc1`: the inhibition is 40.6% (active).

As to `CC1(c2cccc(N)c2)OCCO1`, the inhibition was -20.7% (inactive).

For `CC(C)(C)Nc1nc(-c2ccccn2)nc2ccccc12`, the inhibition was 45.7% (active).

Turning to `C/C(COc1ccccc1)=N\NC(=O)c1nnn(-c2nonc2N)c1-c1ccc(C)cc1`, the inhibition is 4.25% (inactive).

Consider `C[C@H]1CN([C@@H](C)CO)C(=O)c2cc(-c3cccc(F)c3)cnc2O[C@@H]1CN(C)S(C)(=O)=O`, for which the inhibition is 5.8% (inactive).

For the compound `COc1cc(-c2nnc(NC(=O)CS(=O)(=O)c3ccc(Cl)cc3)o2)cc(OC)c1OC`, the inhibition was 3.37% (inactive).
